{
  "source": "paper PMC9911399",
  "about": "“Two distinct binding modes provide the RNA-binding protein RbFox with extraordinary sequence specificity”",
  "binders": {"B1": {"name": "UUUCUCU (DNA:RNA)", "RNA": "GGGAGACCGGAAUUCAGAUUGUCCUUUCUCUUUAAAUCCCGUCGUAGCCACCA", "DNA 1": "CAATCTGAATTCCGGTCTCCC", "DNA 2": "TGGTGGCTACGACGGGATT"}, "B2": {"name": "CAUGAAC (DNA:RNA)", "RNA": "B1 RNA with U25C, U26A, C28G, U29A, C30A, U31C", "DNA 1": "CAATCTGAATTCCGGTCTCCC", "DNA 2": "TGGTGGCTACGACGGGATT"}, "B3": {"name": "CGAUGUC (DNA:RNA)", "RNA": "GGGAGACCGGAAUUCAGAUUGUCCCGAUGUCUUAAAUCCCGUCGUAGCCACCA", "DNA 1": "CAATCTGAATTCCGGTCTCCC", "DNA 2": "TGGTGGCTACGACGGGATT"}, "B4": {"name": "CGUGGUC (DNA:RNA)", "RNA": "B3 RNA with A27U, U28G", "DNA 1": "CAATCTGAATTCCGGTCTCCC", "DNA 2": "TGGTGGCTACGACGGGATT"}, "B5": {"name": "UCUGCGG (DNA:RNA)", "RNA": "B1 RNA with U26C, C28G, U29C, C30G, U31G", "DNA 1": "CAATCTGAATTCCGGTCTCCC", "DNA 2": "TGGTGGCTACGACGGGATT"}, "B6": {"name": "AAAACGU (DNA:RNA)", "RNA": "B3 RNA with C25A, G26A, U28A, G29C, U30G, C31U", "DNA 1": "CAATCTGAATTCCGGTCTCCC", "DNA 2": "TGGTGGCTACGACGGGATT"}, "B7": {"name": "AGUCCGC (DNA:RNA)", "RNA": "B3 RNA with C25A, A27U, U28C, G29C, U30G", "DNA 1": "CAATCTGAATTCCGGTCTCCC", "DNA 2": "TGGTGGCTACGACGGGATT"}, "B8": {"name": "GCGCGAA (DNA:RNA)", "RNA": "B3 RNA with C25G, G26C, A27G, U28C, U30A, C31A", "DNA 1": "CAATCTGAATTCCGGTCTCCC", "DNA 2": "TGGTGGCTACGACGGGATT"}, "B9": {"name": "GUGAAUG (DNA:RNA)", "RNA": "B3 RNA with C25G, G26U, A27G, U28A, G29A, C31G", "DNA 1": "CAATCTGAATTCCGGTCTCCC", "DNA 2": "TGGTGGCTACGACGGGATT"}, "B10": {"name": "GUUAAUG (DNA:RNA)", "RNA": "B1 RNA with U25G, C28A, U29A, C30U, U31G", "DNA 1": "CAATCTGAATTCCGGTCTCCC", "DNA 2": "TGGTGGCTACGACGGGATT"}, "B11": {"name": "GCGAAUG (DNA:RNA)", "RNA": "B3 RNA with C25G, G26C, A27G, U28A, G29A, C31G", "DNA 1": "CAATCTGAATTCCGGTCTCCC", "DNA 2": "TGGTGGCTACGACGGGATT"}, "B12": {"name": "GCGAAUC (DNA:RNA)", "RNA": "B3 RNA with C25G, G26C, A27G, U28A, G29A", "DNA 1": "CAATCTGAATTCCGGTCTCCC", "DNA 2": "TGGTGGCTACGACGGGATT"}, "B13": {"name": "GGAAAUG (DNA:RNA)", "RNA": "B3 RNA with C25G, U28A, G29A, C31G", "DNA 1": "CAATCTGAATTCCGGTCTCCC", "DNA 2": "TGGTGGCTACGACGGGATT"}, "B14": {"name": "GAGACCG (DNA:RNA)", "RNA": "B1 RNA with U25G, U26A, U27G, C28A, U29C, U31G", "DNA 1": "CAATCTGAATTCCGGTCTCCC", "DNA 2": "TGGTGGCTACGACGGGATT"}, "B15": {"name": "GGGAAUG (DNA:RNA)", "RNA": "B3 RNA with C25G, A27G, U28A, G29A, C31G", "DNA 1": "CAATCTGAATTCCGGTCTCCC", "DNA 2": "TGGTGGCTACGACGGGATT"}, "B16": {"name": "GAGAAUG (DNA:RNA)", "RNA": "B3 RNA with C25G, G26A, A27G, U28A, G29A, C31G", "DNA 1": "CAATCTGAATTCCGGTCTCCC", "DNA 2": "TGGTGGCTACGACGGGATT"}, "B17": {"name": "GUGACCG (DNA:RNA)", "RNA": "B1 RNA with U25G, U27G, C28A, U29C, U31G", "DNA 1": "CAATCTGAATTCCGGTCTCCC", "DNA 2": "TGGTGGCTACGACGGGATT"}, "B18": {"name": "GAGAUUG (DNA:RNA)", "RNA": "B3 RNA with C25G, G26A, A27G, U28A, G29U, C31G", "DNA 1": "CAATCTGAATTCCGGTCTCCC", "DNA 2": "TGGTGGCTACGACGGGATT"}, "B19": {"name": "GUGAAUC (DNA:RNA)", "RNA": "B3 RNA with C25G, G26U, A27G, U28A, G29A", "DNA 1": "CAATCTGAATTCCGGTCTCCC", "DNA 2": "TGGTGGCTACGACGGGATT"}, "B20": {"name": "UGACAAG (DNA:RNA)", "RNA": "B3 RNA with C25U, U28C, G29A, U30A, C31G", "DNA 1": "CAATCTGAATTCCGGTCTCCC", "DNA 2": "TGGTGGCTACGACGGGATT"}},
  "note": "Residue numbers refer to the chain shown, from its start. The full ranking holds about 16,000 sequences; the median of “ka relative to ugcaugu” is about 0.0091, and the highest 2% start at about 0.032. The full list was thinned out, with the highest values kept by preference.",
  "data": [
    {"target": "T1, RBFOX1 RRM (Homo sapiens, UniProt Q9NWB1 109-208)", "T1 sequence": "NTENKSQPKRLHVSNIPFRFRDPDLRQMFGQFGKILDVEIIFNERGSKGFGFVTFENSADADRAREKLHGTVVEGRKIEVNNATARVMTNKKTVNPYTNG", "experiment": "EMSA; HiTS-Eq, 1 nM pool, 10 min; buffer printed only for the single-RNA assays: 10 mM Tris pH 7.5, 150 mM NaCl, 3.4 mM EDTA, 0.001% NP-40, 30 C", "conditions": "tags: His6 N-terminal (pET28a); label: 5' 32P", "outline": "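Purified RbFox RRM (wild type or mutant) was equilibrated for 10 min in 50 µL with 1 nM of a 5′-radiolabelled pool of RNA with 7 randomized nucleotides, its flanks annealed to DNA oligonucleotides, across increasing protein concentrations. Free RNA was separated by 8% native PAGE, excised, reverse-transcribed, PCR-barcoded and sequenced on an Illumina HiSeq 2500. Relative association constants came from read-count changes of each variant against the control reaction, normalised to the cognate motif.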", "values": [
      {"binder": "B1", "binding signal": "0.0126 KA relative to UGCAUGU"},
      {"binder": "B2", "binding signal": "0.00509 KA relative to UGCAUGU"},
      {"binder": "B3", "binding signal": "0.0174 KA relative to UGCAUGU"},
      {"binder": "B4", "binding signal": "0.017 KA relative to UGCAUGU"},
      {"binder": "B5", "binding signal": "0.0178 KA relative to UGCAUGU"},
      {"binder": "B6", "binding signal": "0.000755 KA relative to UGCAUGU"},
      {"binder": "B7", "binding signal": "0.0128 KA relative to UGCAUGU"},
      {"binder": "B8", "binding signal": "0.0104 KA relative to UGCAUGU"},
      {"binder": "B9", "binding signal": "0.0355 KA relative to UGCAUGU"},
      {"binder": "B10", "binding signal": "0.0118 KA relative to UGCAUGU"},
      {"binder": "B11", "binding signal": "0.0369 KA relative to UGCAUGU"},
      {"binder": "B12", "binding signal": "0.0124 KA relative to UGCAUGU"},
      {"binder": "B13", "binding signal": "0.0124 KA relative to UGCAUGU"},
      {"binder": "B14", "binding signal": "0.00974 KA relative to UGCAUGU"},
      {"binder": "B15", "binding signal": "0.0951 KA relative to UGCAUGU"},
      {"binder": "B16", "binding signal": "0.0321 KA relative to UGCAUGU"},
      {"binder": "B17", "binding signal": "0.0167 KA relative to UGCAUGU"},
      {"binder": "B18", "binding signal": "0.019 KA relative to UGCAUGU"},
      {"binder": "B19", "binding signal": "0.0142 KA relative to UGCAUGU"},
      {"binder": "B20", "binding signal": "0.0143 KA relative to UGCAUGU"}
    ]}
  ]
}
